Compound activity: PubChem BioAssay, National Center for Advancing Translational Sciences (NCATS)
Compounds with a hit are over-represented: about 0.45% of the library has one in this group of screens.
GAA glycogen mod: inhibitors or activators of human alpha-glucosidase glycogen cleavage; recombinant GAA, glycogen substrate, Amplex Red glucose oxidase fluorescence; Potency, µM (series often up to 76.4 µM), for inactives: at the highest dose activity change, negative = inhibition, actives largely listed as inhibitors; 300,000 compounds, 0.38% hits;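 further: potency means the concentration at half of the fitted maximal effect; 0% = full enzyme reaction and -100% = no-enzyme basal signal; the screen sought inhibitors and activators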
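Recombinant human enzyme (4 nM); glycogen substrate; 37 C, 40 min, pH 5.0. Readout: coupled glucose oxidase/Amplex Red fluorescence.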
Menin MLL FP FL: menin-MLL binding inhibition, fluorescein peptide | AID 1766 | FP activity change, % at 61.4 µM | Fluorescence polarization, fluorescein-MLL peptide displacement from menin | 290,000 tested, under 10 active; active means well fitted curve in the direction sought with a large enough effect in the polarisation, not every such curve was filed as active; inconclusive means small, poorly fitted or top-dose-only effect, or effect the other way, or a change in a side signal; inactive means no such curve, though single readings can be large or run the other way; the % refers to the polarisation; further: % of control where 0% means no effect
aGlu spleen mod: inhibitors or activators of human alpha-glucosidase in spleen homogenate; 240,000 compounds, 0.006% hits; AID 2112; human spleen homogenate, 4-MU-alpha-glucoside fluorescence; Potency, µM (series often up to 79.9 µM), inactives show at the top dose activity change, negative = inhibition, most hits filed as inhibitors;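 further: potency means the concentration at half of the fitted maximal effect; 0% = enzyme with vehicle and -100% = no enzyme basal signal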
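Human spleen homogenate (1 ug) with 4-methylumbelliferyl-alpha-D-glucopyranoside (1 mM final) in 50 mM citrate/phosphate pH 5.0, 0.01% Tween-20; 40 min at 37 C. Stopped at pH 10; 4-MU fluorescence Ex 365/Em 440 nm; AC50 by Hill fit.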
Menin-MLL TR inh: menin-MLL binding inhibition, Texas Red mutant peptide. Potency, µM (series often up to 61.6 µM), for the others: top-dose FP activity change, negative = inhibition, hits mostly inhibitors. Menin + Texas Red MLL mutant peptide, fluorescence polarization. AID 1768. 270,000 compounds, 0.23% hits; active means well fitted inhibition curve with a large enough effect in the polarisation, with a control signal flat, not every such curve was filed as active; inconclusive means small, poorly fitted or top-dose-only effect, or effect the other way, or a change in a side signal; inactive means no such curve, though single readings can be large or run the other way; the % refers to the polarisation; further: potency means the concentration at half of the fitted maximal effect; % of control where 0% means no effect
GAA inhib: alpha-glucosidase (human) inhibition | P10253 | Potency, µM (top dose mostly 76.9 µM), inactives show at the top dose activity change, negative = inhibition, actives largely listed as inhibitors | purified human GAA, 4-MU-alpha-glucoside fluorescence | 200,000 compounds, 0.005% hits;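 further: potency means the concentration at half of the fitted maximal effect; plate controls were uninhibited enzyme wells for no effect and no-enzyme background for full effect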
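Human enzyme at 4 nM with 400 uM 4-methylumbelliferyl-alpha-D-pyranoside, citrate/phosphate buffer pH 5.0, 0.005% Tween-20, 20 min at room temperature. Compounds up to 77 uM. 4-MU fluorescence (Ex 365/Em 440) read after NaOH/glycine stop; AC50 from Hill fit.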
CXXC DNA block: MLL CXXC-DNA interaction inhibition | Q03164 | MLL-CXXC / FITC-HOXA9 DNA fluorescence polarization | Potency, µM (doses to about 115 µM), without a hit: top-dose activity change, negative = inhibition, hits mostly inhibitors | 290,000 compounds, 0.037% hits; active means well fitted inhibition curve with a large enough effect in the polarisation, with a control signal flat, not every such curve was filed as active; inconclusive means small, poorly fitted or top-dose-only effect, or effect the other way, or a change in a side signal; inactive means no such curve, though single readings can be large or run the other way; the % refers to the polarisation; further: potency means the concentration at half of the fitted maximal effect
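Steps: dispense CXXC domain solution (7 uM) → pin compounds or unlabeled HOX-A9 DNA control → 5 min ambient → add FLSN-HOX-A9 solution (50 nM) → spin → 30 min ambient → fluorescence polarization. Tris pH 7.5/NaCl/DTT/BSA buffer.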
An asterisk follows results filed as active; ? = inconclusive; nt = no result given; [ ] = remark or other dose. Unless noted, the call rests on the fitted dose curve; in most records, active means well fitted curve in the direction sought with a large enough effect; inconclusive means small, poorly fitted or top-dose-only effect, or another doubt; inactive means no such curve, though single readings can be large; an effect the other way counts as inactive or inconclusive.

SMILES	GAA glycogen mod	Menin MLL FP FL	aGlu spleen mod	Menin-MLL TR inh	GAA inhib	CXXC DNA block
c1ccc2c(c1)Nc1ccccc1S2	18µM*	-2	-3%	?	2%[15.4 µM]	0%
C/C(=N\NP(=S)(c1ccccc1)c1ccccc1)c1ccc(O)cc1O	-19%	3	0%	nt	nt	0%
CC1CC(=O)O1 (stereo not given)	nt	nt	4%	nt	nt	nt
C[C@@H]1C(=O)O[C@@H]2C[C@]34[C@H]5C[C@@H](C(C)(C)C)[C@@]36[C@@H](OC(=O)[C@@H]6O)O[C@@]4(C(=O)O5)[C@@]12O	nt	-2[24.8 µM]	-1%[29.1 µM]	11%[24.8 µM]	nt	nt
Oc1ccc(/C=N/NP(=S)(c2ccccc2)c2ccccc2)c(O)c1O	16µM*	1	-4%	?	?	-12%
CCC1CN2CCc3cc(OC)c(OC)cc3C2CC1CC1NCCc2cc(OC)c(OC)cc21 (stereo not given)	nt	?	-5%	-13%	nt	nt
O=C(NC(=O)c1c(F)cccc1F)Nc1ccc(Cl)c(Oc2ncc(C(F)(F)F)cc2Cl)c1	nt	-3	nt	4%	nt	3%
CCN(CC)c1ccc(C=C2C(=O)N(C)C(=S)N(C)C2=O)o1	11%	?	-13%	8%	2%	94%
Oc1ccc(/C=N/NP(=S)(c2ccccc2)c2ccccc2)cc1O	16µM*	6	-2%	?	-7%	5%
COc1ccc(CN2CCN(C(=O)Cn3c(=O)oc4cc(Cl)ccc43)CC2)c(OC)c1OC	-2%	2	nt	?	nt	9%
CCOc1ccc2c3c1O[C@H]1[C@@H](O)C=C[C@H]4[C@@H](C2)N(C)CC[C@@]341	nt	-1	nt	6%	nt	-6%
NCCc1cc(O)c(O)cc1O	nt	?	5%	40µM*	nt	6%
O=[N+]([O-])c1ccc2c3c(cccc13)CC2	nt	nt	-1%	nt	nt	nt
C=CCN1CCc2cccc3c2[C@H]1Cc1ccc(O)c(O)c1-3	6.3µM*	0	nt	7%	nt	4%
Cl/C=C/CCl	nt	nt	-9%	nt	nt	nt
CN1C(=O)C(=Cc2ccc(N3CCCCC3)o2)C(=O)N(C)C1=S	-4%	?	-5%	25µM*	11%	84%
Nc1ccc2c3c(cccc13)CC2	25µM*	?	-11%	?	4%	-11%
C[C@H](NC(=O)[C@@H](N)Cc1ccc(O)cc1)C(=O)N[C@@H](Cc1ccccc1)C(=O)NCC(=O)N[C@@H](Cc1ccc(O)cc1)C(=O)N1CCC[C@H]1C(=O)N[C@@H](CO)C(N)=O	nt	nt	-3%	nt	nt	nt
O=C(O)c1cccc2c1NC(C(=O)O)C1CC(Sc3ccccc3[N+](=O)[O-])C(Cl)C21 (stereo not given)	?	-12	-2%	22µM*	-1%	8%
CCCCOCCCn1c(N)c(C(=O)OCCOC)c2nc3ccccc3nc21	-8%	8	0%	28µM*	-2%	28%
Cc1onc(-c2ccccc2)c1C(=O)Nc1ccc(S(=O)(=O)N2CCCC2)cc1	14µM*	-4	2%	9%	-2%	-12%
O[C@H]1[C@H](O)[C@@H](O)CN2CC[C@H](O)[C@H]12	2µM*	0	1.3µM*	-9%	11µM*	3%
Oc1ccccc1/C=N/NP(=S)(c1ccccc1)c1ccccc1	-3%	2	-1%	-17%	-7%	4%
C=CCc1c(C)nc(C)nc1N/N=C/c1ccc(N(C)C)cc1	16µM*	2	-4%	1%	4%	3%
CCCN1CCc2cc(O)cc3c2C1Cc1ccc(O)c(O)c1-3 (stereo not given)	nt	-1	-6%	-15%	nt	?
O[C@H]1[C@H]2[C@H](O)CCCN2C[C@H]1O	nt	5	nt	4%	nt	-5%
Oc1cc2c(cc1O)[C@H]1c3ccccc3CN[C@@H]1CC2	2.5µM*	-9	7%	-1%	-6%[15.4 µM]	1%
O=C(Nc1ccc(F)cc1F)c1cccnc1Oc1cccc(C(F)(F)F)c1	0%	-1	3%	32µM*	3%	1%
